Measured values: PubChem BioAssay (NCI)
The panel holds about 83,000 compounds, 20% with a hit somewhere; the sample as a whole holds those more often.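 Assay: single dose, 48 h. Readout: percent growth (0 = no net growth; negative = cell death). Active: <10.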 Unmarked numbers belong to inactive results. Active and inactive are the calls of the source.

What was measured:
Test in all cases: NCI-60 one-dose screen, 48 h (100 = growth as untreated, 0 = no growth, -100 = all killed)
Details in all cases: 10 µM unless noted
[1] = system: HCT-15 colon
[2] = system: HT29 colon
[3] = system: SNB-19 CNS
[4] = system: U251 CNS
[5] = system: PC-3 prostate
[6] = system: SK-MEL-5 melanoma
[7] = system: UACC-62 melanoma
[8] = system: LOX IMVI melanoma
[9] = system: SK-MEL-28 melanoma
[10] = system: SK-MEL-2 melanoma
[11] = system: EKVX NSCLC
[12] = system: SN12C renal
[13] = system: UO-31 renal
[14] = system: TK-10 renal
[15] = system: ACHN renal
[16] = system: CAKI-1 renal
[17] = system: A498 renal
[18] = system: CCRF-CEM leukemia
[19] = system: MOLT-4 leukemia

Compound | growth [1] | growth [2] | growth [3] [%] | growth [4] [%] | growth [5] [%] | growth [6] [%] | growth [7] | growth [8] | growth [9] | growth [10] | growth [11] [%] | growth [12] | growth [13] | growth [14] | growth [15] | growth [16] | growth [17] | growth [18] | growth [19]
CC(C)CSc1nc(NN)c(C#N)c(-c2ccc(F)cc2)n1 | 46.9% | 103% | 60.8 | 60.2 | 56.7 | 50.3 | 56% | 54.4% | 85% | 67.9% | 89.4 | 79.9% | 55.8% | 92.1% | 60.6% | 67.9% | 68.2% | 61.6% | 80.3%
CCO/C=N/C1=C(C#N)C(c2ccc(Cl)cc2)c2c(c3ccc(C)cc3[nH]c2=O)O1 (centres undefined) | 91.1% | 80.5% | 84.7 | 90.3 | 83.5 | 87.1 | 67.6% | 86.8% | 101% | 101% | 69.5 | 85.5% | 49.6% | 116% | 78.5% | 49.7% | 66.1% | 87.3% | 95.6%
CN(C[C@H]1Cc2c(cccc2N2CCN(Cc3ccccn3)CC2)CN1)[C@H]1CCCc2cccnc21 | 37.3% | 36.9% | 57.6 | 32.5 | 45.7 | 55.8 | 85.1% | 44.9% | 88.5% | 73.2% | 54.8 | 53.5% | 20.1% | 58.7% | 43.2% | 42.8% | 65.9% | 41.2% | 41%
COc1ccc2[nH]c(=O)c(/C=N/Nc3nc(-c4ccccc4)cs3)c(O)c2c1 | 20.5% | 70.2% | 75.4 | 44.3 | 58.9 | 65.2 | 62.7% | 60% | 76% | 83.1% | 53.8 | 73.8% | 42.5% | 90.2% | 48.6% | 43.7% | 94.9% | 26.5% | 35.2%
CCN(CC)CCOc1ccc(/C(=C(/C)c2ccccc2)c2ccc(OC(C)=O)cc2)cc1 | 80.2% | 67.2% | 107 | 103 | 96.9 | 100 | 103% | 102% | 105% | 121% | 95.6 | 93.6% | 80.4% | 111% | 111% | 90.8% | 73.6% | 94.3% | 106%
CCOC(=O)c1c(/N=C2\SC(=O)/C(=C\C(=O)OC)N2NC)sc2c1CCN(C(=O)OCC)C2 | 95.9% | 99% | 99.2 | 101 | 94.8 | 99.5 | 97.7% | 94.2% | 101% | 92.5% | 89.1 | 98.9% | 87% | 121% | 102% | 103% | 110% | 101% | 106%
CCOC(=O)CC(=O)OC | 102% | 96.5% | 96.3 | 101 | 95.3 | 100 | 104% | 100% | 104% | 107% | 99.1 | 108% | 90.4% | 106% | 107% | 91.2% | 92.2% | 97.5% | 83.3%
CN(CCCCN(C[C@H]1Cc2ncccc2CN1)[C@H]1CCCc2cccnc21)C1CCC(F)(F)CC1 | 70.4% | 82.3% | 90.5 | 81.6 | 83.8 | 104 | 98.2% | 93.3% | 106% | 94.6% | 87.4 | 86.1% | 67.6% | 82.4% | 102% | 73.9% | 99.4% | 88.3% | 91.4%
CN(C[C@H]1Cc2c(cccc2N2CCN(c3ncccn3)CC2)CN1)[C@H]1CCCc2cccnc21 | 31.6% | 21.2% | 41 | 24.1 | 34.2 | 26.9 | 53.7% | 36.4% | 65.2% | 68.8% | 37.7 | 39.9% | 16.9% | 38% | 35.5% | 33.5% | 58.1% | 22.4% | 27.9%
CC12CCC3C4(C)COC(c5ccco5)OC4CCC3(C)C1CC(C1=CCOC1=O)O2 (centres undefined) | 97.7% | 105% | 97.3 | 110 | 90.5 | 101 | 87.8% | 106% | 106% | 131% | 91.6 | 96.4% | 81.5% | 105% | 102% | 92.4% | 103% | 101% | 97.5%
Cn1c(=O)cc(NC(=O)CN2CCN(c3cc4c(cc3F)c(=O)c(C(=O)O)cn4C3CC3)CC2)[nH]c1=O | 99% | 103% | 98.4 | 101 | 95.2 | 101 | 96.3% | 99.5% | 107% | 107% | 92.9 | 97.4% | 88.7% | 105% | 99.9% | 88.2% | 102% | 103% | 107%
CN1CCN(Cc2ccc(NC(=O)c3cncc(C#Cc4cnc(N)c5ccncc45)c3)cc2C(F)(F)F)CC1 | 10.9% | 9.95% (active) | 51.3 | 37.3 | 25.5 | 11.9 | -28.8% (active) | -83.9% (active) | -3.08% (active) | -25.2% (active) | 13.9 | 6.05% (active) | 3.59% (active) | 48.6% | 2.28% (active) | 4.48% (active) | -22.7% (active) | 14.2% | 16.6%
COc1ccc(/C=C2/C(=O)NC(SCC(=O)N3CCN(c4cc5c(cc4F)c(=O)c(C(=O)O)cn5C4CC4)CC3)=NC2N)cc1OC (centres undefined) | 98.9% | 112% | 102 | 102 | 99.2 | 104 | 102% | 103% | 105% | 111% | 87.6 | 104% | 86.9% | 112% | 104% | 94.5% | 107% | 99.4% | 109%
COc1ccc(C2C(C#N)=C(N)Oc3c2ccc2ccccc32)cc1 (centres undefined) | 28.3% | 34.1% | 46.7 | 35.4 | 39.9 | 31.2 | 23.6% | 27.1% | 52.2% | 24.8% | 73.8 | 51.5% | 38.8% | 81% | 52.5% | 30.8% | 0% (active) | 24.2% | 31.7%
OB(O)c1cccc(-c2nc3ccc4[nH]ncc4c3c3c2CCCC3)c1F | 35.2% | 45.2% | 58.3 | 50.6 | 55.5 | 79.5 | 27.4% | 26.3% | 92.5% | 57.1% | 50.2 | 47.7% | 27% | 18.3% | 32.2% | -24.3% (active) | 12.7% | 29.7% | 52%
C=C1CC2(OC1=O)C(=O)N(CCCN1C(=O)C3(CC(=C)C(=O)O3)c3ccccc31)c1ccccc12 (centres undefined) | -28.1% (active) | -51.5% (active) | 76.6 | 45.4 | 51.3 | 74.4 | 23.2% | -82.8% (active) | -13.8% (active) | 52.8% | 69.9 | -38.6% (active) | -39.3% (active) | -9.34% (active) | -17.9% (active) | -7.27% (active) | 70.4% | -13.8% (active) | 1.03% (active)
